Experimental findings from PubChem BioAssay are described below.

The nature of experiment [1]: inhibitors of TNFa-induced NFkB p65 translocation, primary screen, imaging, HUVEC, MLSMR starter and 10KST1 sets (AID 438;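 active = inhibition above 20% together with a positive visual image hit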;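 note: compound added about 3h40 before a 20 min TNFalpha stimulation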;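 for inhibition: signal is the nuclear over cytoplasmic p65 intensity ratio per well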). The following applies: HUVEC TNFa-induced p65 nuclear translocation; cell count: measured here: nuclei count (cytotoxicity indicator), at 2.08 µM; inhibition: at 2 µM, stronger effect = higher value, 0% TNFa-plus-vehicle, 100% no-TNFa wells.
Experiment [2] can be described thus: reduction of polyQ htt aggregates in cells – imaging, exon1htt(103Q)mCFP cells, high-content imaging, primary screen (AID 483;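 active = visual image review flags a hit and inhibition of aggregation exceeds 20%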;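 note: compound exposure lasted 3 days before fixation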;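 for nuclei count: percent of the per-plate median nuclei count of sample wells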). The settings on record: exon1htt(103Q)mCFP cell line, aggregate imaging, at 2 µM; inhibition of aggregation: stronger effect = higher value; nuclei count: measured here: cell count, toxicity.
A short description of experiment [3]: endothelial E-selectin expression blockers – imaging, HUVEC, immunofluorescence, MLSMR starter and 10KST1 sets, primary screen (AID 487;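 active = visually confirmed hit in the image check and inhibition above 20%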;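 for inhibition: signal is fraction of cell area covered by stained E-selectin grains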;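 for nuclei count: 100% = median nuclei count of all wells on the same plate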). The settings on record: HUVEC TNFalpha-induced E-selectin immunofluorescence imaging, at 2 µM; inhibition: stronger effect = higher value; nuclei count: measured here: cell number, toxicity.
Experiment [4] concerns the target Voltage-gated potassium channel subunit beta-2 (Rattus norvegicus) (UniProt P62483). Description: inhibitors of rat Kvbeta2 reductase activity – biochemical, NADPH fluorescence, primary screen (AID 622;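 active = fluorescence slope higher than the sample average by over 3 SD, cut at about -0.22 in these data, passing the limit was not always enough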;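 note: slope of raw intensity against log time taken from 70 to 1610 s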). The settings on record: recombinant KvBeta, 4-cyanobenzaldehyde reduction, at 10 µM, stronger effect = higher value.
Experiment [5] has the same target. Nature of the experiment: enhancers of rat Kvbeta2 NADPH turnover – biochemical, NADPH fluorescence, primary screen (AID 623;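 active = NADPH fluorescence slope more negative than the mean of all samples by about 3 SD, 99.7% confidence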;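 note: fluorescence intensity change per second fitted from 20 to 320 s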). The settings on record: Recombinant KvBeta, NADPH fluorescence decrease slope, 10 min; at 10 µM; stronger effect = lower value.
The target in experiment [6] is Alpha-2C adrenergic receptor (Homo sapiens) (UniProt P18825). Description: compounds altering alpha2C-coupled GIRK flux – cell-based, HEK293 alpha2C/GIRK1/2, thallium flux, primary screen (AID 624).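 Note: slope of fluorescence ratio to pre-addition baseline per second over 15 to 24 s.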 The settings on record: thallium flux BTC fluorescence, at 10 µM, actives lie on both sides.
Chain of Alpha-2C adrenergic receptor (Homo sapiens) (P18825 whole entry, looked up): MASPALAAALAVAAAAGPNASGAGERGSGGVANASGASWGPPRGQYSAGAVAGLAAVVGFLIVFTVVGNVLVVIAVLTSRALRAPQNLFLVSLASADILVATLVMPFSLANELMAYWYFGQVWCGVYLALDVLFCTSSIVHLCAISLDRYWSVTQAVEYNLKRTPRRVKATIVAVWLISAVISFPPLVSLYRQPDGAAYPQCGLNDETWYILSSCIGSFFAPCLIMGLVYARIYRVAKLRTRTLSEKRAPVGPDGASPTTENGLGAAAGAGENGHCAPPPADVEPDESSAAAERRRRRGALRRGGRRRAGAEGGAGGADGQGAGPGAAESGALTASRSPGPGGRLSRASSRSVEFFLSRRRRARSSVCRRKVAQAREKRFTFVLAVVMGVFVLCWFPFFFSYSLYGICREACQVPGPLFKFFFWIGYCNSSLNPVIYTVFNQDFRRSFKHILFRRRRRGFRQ
The nature of experiment [7]: blockers of RIG-like receptor reporter activation – cell-based, Sendai virus stimulus, luciferase, 10K MLSCN set, TLR/RLR signaling modifier project, primary screen (AID 602276;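 active = inhibition at or above 50% at 10 µM; inactive = inhibition below 50%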;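 note: firefly luciferase from ISG56 promoter only with Renilla not read in this screen; 0% = Sendai virus plus DMSO and 100% = medium plus DMSO without virus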). The following applies: HEK293 RL24 IRF3 luciferase reporter, at 10 µM, stronger effect = higher value. (Reporter assays use an easily measured gene product as a stand-in for the process of interest.)
The nature of experiment [8]: TLR3 IRF3 reporter activation blockers – cell-based, poly I:C stimulus, luciferase, 10K MLSCN set, primary screen (AID 602277;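 active = inhibition of the reporter signal at or above 50%; inactive = inhibition below 50%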). The settings on record: HEK293-TLR3 RL24 IRF3 luciferase reporter, at 10 µM, stronger effect = higher value.

The source made the active and inactive calls.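 Rule for the calls, unless noted: active = fluorescence slope after compound addition differing from the mean of all screened samples at 99.7% confidence, in either direction; inactive = the rest.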

Chain of Voltage-gated potassium channel subunit beta-2 (Rattus norvegicus) (P62483 whole entry, looked up): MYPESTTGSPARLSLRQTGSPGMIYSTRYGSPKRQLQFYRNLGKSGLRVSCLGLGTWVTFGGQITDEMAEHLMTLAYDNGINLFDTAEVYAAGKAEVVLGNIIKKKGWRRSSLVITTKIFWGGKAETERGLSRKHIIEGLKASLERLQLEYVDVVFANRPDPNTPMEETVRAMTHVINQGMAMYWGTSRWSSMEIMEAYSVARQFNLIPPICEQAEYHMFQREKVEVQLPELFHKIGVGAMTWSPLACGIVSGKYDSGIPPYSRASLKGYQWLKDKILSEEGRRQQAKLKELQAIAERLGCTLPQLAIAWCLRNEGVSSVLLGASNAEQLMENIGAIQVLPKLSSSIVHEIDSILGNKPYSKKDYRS

Consider `CC(C)(C)C1=Nn2c(nnc2-c2n[nH]c3c2CCC3)SC1`, for which the cell count in experiment [1] turned out to be 385. The inhibition in experiment [1] was 6% (inactive); in experiment [3] it was -30.7% (inactive); in experiment [7] it was 14.9% (inactive); in experiment [8], 15.7% (inactive). In addition, the inhibition of aggregation in experiment [2] was -24.6% (inactive). The values for the nuclei count in experiment [2] and in experiment [3] were 100% and 87.6%, respectively. Also, the fluorescence slope in experiment [4] was -0.521 (inactive). The NADPH fluorescence slope in experiment [5] is -1.7e-07 (inactive). Besides, in experiment [6], the slope is 0.00435 (inactive).

Turning to `COc1cccc(NC(=O)N2CCC(N3CCCCC3)CC2)c1`, the cell count in experiment [1] was found to be 369. The inhibition is 5.2% (inactive) in experiment [1], -124% (inactive) in experiment [3], 15.9% (inactive) in experiment [7] and 26.1% (inactive) in experiment [8]. Also, in experiment [2], the inhibition of aggregation is 7.2% (inactive). Moreover, the nuclei count in experiment [2] was determined as 105%; in experiment [3], 119%. Also, the fluorescence slope in experiment [4] is -0.582 (inactive). Moreover, the NADPH fluorescence slope in experiment [5] was 2.5e-05 (inactive). In addition, the slope in experiment [6] is 0.00728 (inactive).

In the case of `O=C(Nc1ccc2c(c1)nc1n2CCSC1)c1ccccc1`, in experiment [1], the cell count was determined as 487. In addition, the inhibition in experiment [1] was -0.5% (inactive); in experiment [3], -0.8% (inactive); in experiment [7], -30.3% (inactive); in experiment [8], -80.3% (inactive). The inhibition of aggregation in experiment [2] is 13.7% (inactive). Further, the results for the nuclei count in experiment [2] and in experiment [3] were 106% and 119%, respectively. Besides, the fluorescence slope in experiment [4] is -0.444 (inactive). For the same compound, the NADPH fluorescence slope in experiment [5] is -1.4e-05 (inactive). Also, the slope in experiment [6] was 0.00391 (inactive).

As for `COc1ccc(N2C(=O)C3C4C=CC(C4)C3C2=O)nn1` (centres undefined), the cell count in experiment [1] worked out at 719. Moreover, the inhibition in experiment [1] is -5.5% (inactive); in experiment [3] it was -182% (inactive); in experiment [7], 11.4% (inactive); in experiment [8], 23.1% (inactive). For the same compound, the inhibition of aggregation in experiment [2] is -9.5% (inactive). Besides, the nuclei count was 100% in experiment [2] and 142% in experiment [3]. Also, the fluorescence slope in experiment [4] was -0.44 (inactive). In addition, the NADPH fluorescence slope in experiment [5] is -0.000108 (inactive). Besides, the slope in experiment [6] was 0.00628 (inactive).

Consider `Cc1ccc(N(C(=O)c2ccncc2)C2C=CS(=O)(=O)C2)cc1` (centres undefined), for which the cell count in experiment [1] turned out to be 816. Besides, the inhibition in experiment [1] was -4% (inactive); in experiment [3] it was -56.8% (inactive); in experiment [7] it was -4.78% (inactive); in experiment [8], 24.5% (inactive). The inhibition of aggregation in experiment [2] was -5.8% (inactive). Besides, the nuclei count in experiment [2] stood at 114%; in experiment [3], 117%. The fluorescence slope in experiment [4] was -0.612 (inactive). The NADPH fluorescence slope in experiment [5] was -2.8e-05 (inactive). In experiment [6], the slope was 0.00723 (inactive).

Regarding `O=C(Nc1c(C(=O)NCc2ccco2)cnn1-c1ccccc1)c1ccc(F)cc1`, the cell count in experiment [1] came out at 400. The inhibition in experiment [1] was 6.3% (inactive); in experiment [3], -23.9% (inactive); in experiment [7] it was -1.86% (inactive); in experiment [8], 15.1% (inactive). Also, the inhibition of aggregation in experiment [2] was 12.1% (inactive). Also, the nuclei count in experiment [2] came to 81.6%; in experiment [3], 89.1%. The fluorescence slope in experiment [4] is -0.294 (inactive). The NADPH fluorescence slope in experiment [5] was -2.8e-06 (inactive). Also, in experiment [6], the slope is 0.00584 (inactive).

`COc1ccccc1-n1c(SCC(=O)Nc2ccc3c(c2)OCO3)nc2c(c1=O)SCC2`: the cell count in experiment [1] is 324. For the same compound, the inhibition is -4.6% (inactive) in experiment [1], -54.1% (inactive) in experiment [3], -5.47% (inactive) in experiment [7] and 7.78% (inactive) in experiment [8]. Also, the inhibition of aggregation in experiment [2] was -2.1% (inactive). Moreover, the results for the nuclei count in experiment [2] and in experiment [3] were 94.7% and 137%, respectively. Further, the fluorescence slope in experiment [4] is -0.545 (inactive). Besides, in experiment [5], the NADPH fluorescence slope is 4.8e-05 (inactive). Moreover, the slope in experiment [6] is 0.00487 (inactive).

As to `CCOC(=O)N1CCN(Cc2cc(=O)oc3ccc4ccccc4c23)CC1`, the cell count in experiment [1] amounted to 472. Also, the inhibition in experiment [1] is 16.9% (inactive); in experiment [3], -64% (inactive); in experiment [7], 16.9% (inactive); in experiment [8], 21.7% (inactive). Also, in experiment [2], the inhibition of aggregation is 11.2% (inactive). In addition, the nuclei count in experiment [2] stood at 93.3%; in experiment [3] it was 113%. In addition, in experiment [4], the fluorescence slope is -0.408 (inactive). For the same compound, the NADPH fluorescence slope in experiment [5] is 8.3e-06 (inactive). Also, the slope in experiment [6] was 0.0055 (inactive).

Take `CC1=C(C(=O)NCc2ccccn2)C2(CCC(C)CC2)OC1=O` (centres undefined): the cell count in experiment [1] is 759. Besides, the inhibition in experiment [1] was -5% (inactive); in experiment [3] it was 19.6% (inactive); in experiment [7], 12.1% (inactive); in experiment [8] it was 26.9% (inactive). In addition, the inhibition of aggregation in experiment [2] is 16.1% (inactive). Besides, the nuclei count in experiment [2] came out at 91.3%; in experiment [3], 110%. In addition, the fluorescence slope in experiment [4] is -0.521 (inactive). In addition, the NADPH fluorescence slope in experiment [5] is -2.4e-05 (inactive). Moreover, in experiment [6], the slope was 0.00608 (inactive).

For the compound `CCOc1ccc2c(c1)n(CO)c(=S)n2CO`, the cell count in experiment [1] was determined as 677. Moreover, the inhibition in experiment [1] is -26.5% (inactive); in experiment [3], 15.1% (inactive); in experiment [7], 16.9% (inactive); in experiment [8], 19.4% (inactive). For the same compound, the inhibition of aggregation in experiment [2] is 4.4% (inactive). The nuclei count in experiment [2] amounted to 68.8%; in experiment [3] it was 105%. Further, the fluorescence slope in experiment [4] was -0.498 (inactive). For the same compound, in experiment [5], the NADPH fluorescence slope was -4.8e-05 (inactive). Further, the slope in experiment [6] was 0.00378 (inactive).

With `Cc1cnc(NC(=O)CSc2nc3ccccc3c(=O)[nH]2)s1`, the cell count in experiment [1] worked out at 281. The inhibition in experiment [1] was 8.9% (inactive); in experiment [3] it was 65% (active); in experiment [7], 2.98% (inactive); in experiment [8], -0.232% (inactive). Also, the inhibition of aggregation in experiment [2] was -0.5% (inactive). The nuclei count in experiment [2] is 99.4%; in experiment [3], 98.4%. The fluorescence slope in experiment [4] is -0.427 (inactive). Further, in experiment [5], the NADPH fluorescence slope was 5.1e-05 (inactive). Besides, the slope in experiment [6] was 0.00477 (inactive).

On to `CS(=O)(=O)N(CC(=O)Nc1ccc2c(c1)OCCO2)Cc1ccccc1`, for which, in experiment [1], the cell count came to 348. For the same compound, the inhibition is -4.7% (inactive) in experiment [1], 9.6% (inactive) in experiment [3], 8.2% (inactive) in experiment [7] and 17.2% (inactive) in experiment [8]. The inhibition of aggregation in experiment [2] is -2.9% (inactive). In addition, the nuclei count in experiment [2] worked out at 107%; in experiment [3], 105%. Besides, the fluorescence slope in experiment [4] was -0.413 (inactive). The NADPH fluorescence slope in experiment [5] is 3.7e-05 (inactive). Moreover, in experiment [6], the slope is 0.00583 (inactive).

As to `CCOc1ccc(-c2nc(S(=O)(=O)c3ccccc3)c(NCc3cccnc3)o2)cc1`, the cell count in experiment [1] is 621. For the same compound, the inhibition is 0.6% (inactive) in experiment [1], -59% (inactive) in experiment [3], 0.887% (inactive) in experiment [7] and -7.62% (inactive) in experiment [8]. Further, in experiment [2], the inhibition of aggregation is -7.9% (inactive). Moreover, the values for the nuclei count in experiment [2] and in experiment [3] were 105% and 109%, respectively. The fluorescence slope in experiment [4] is -0.534 (inactive). In experiment [5], the NADPH fluorescence slope was 3.2e-06 (inactive). The slope in experiment [6] was 0.00448 (inactive).

On to `Cc1ccc(CCP(=O)(O)CN2CCOCC2)cn1`, for which the cell count in experiment [1] came out at 380. Further, the inhibition in experiment [1] was 5.9% (inactive); in experiment [3], 4.3% (inactive); in experiment [7], -1.89% (inactive); in experiment [8] it was 33.2% (inactive). Also, the inhibition of aggregation in experiment [2] is -2.2% (inactive). The nuclei count in experiment [2] came out at 100%; in experiment [3], 95.2%. Besides, in experiment [4], the fluorescence slope was -0.437 (inactive). In addition, the NADPH fluorescence slope in experiment [5] is 3.3e-05 (inactive). In experiment [6], the slope was 0.00662 (inactive).

Broadly, the inhibition is the relative decrease from the control value, in per cent.
